# Counter-ions that a name gives are not always drawn. ± gives the standard deviation of the averaged measurements.
# How the values were obtained:
# Assay in all cases: growth (OD600 after 10 h); higher = more growth (less inhibition)
# [1] = test system: E. coli TESEC Alr+ wild-type control; conditions: compound 0.1 mM; raw OD600 reference: median of DMSO wells 0.241, cell-free background 0.041
# Protocol: (§1)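 TESEC Mtb Alr E. coli, or the Alr+ wild-type control, in 384-well plates with Prestwick library compounds at 0.1 mM and 1% DMSO, across arabinose induction levels of 1E3 to 1E7 nM. Growth is read as OD600 after 10 h at 37 °C in triplicate biological replicates.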
# E. coli TESEC Mtb Alr [2] = conditions: compound 0.1 mM
# Protocol: as §1
# E. coli TESEC Mtb Asd = conditions: compound 0.1 mM
# Protocol: (§2)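 TESEC E. coli strains in which the native enzyme is deleted and replaced by arabinose-inducible Mtb Asd, DapB, CysH or TrpD, each grown in its selective medium. Strains were screened against the Prestwick library at 0.1 mM and 1% DMSO in 384-well format at low and high arabinose induction. Growth is read as OD600 after 10 h in triplicate.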
# E. coli TESEC Mtb DapB = conditions: compound 0.1 mM
# Protocol: as §2
# [3] = test system: E. coli TESEC Alr+ wild-type control; conditions: compound 0.1 mM; raw OD600 reference: median of DMSO wells 0.49, cell-free background 0.052
# Protocol: (§3)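 TESEC Mtb Alr E. coli (ΔaraC ΔtolC ΔentC Δalr ΔdadX, arabinose-inducible Mtb Alr) or the Alr+ wild-type control strain, grown in defined M9-fructose medium without D-alanine in 96-well plates with Prestwick library compounds at 0.1 mM and 1% DMSO. Low Alr induction is 0.1 µM arabinose and high induction is 10 mM arabinose.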
# E. coli TESEC Mtb Alr [4] = conditions: compound 0.1 mM; remark: listed apart in the source
# Protocol: as §3
# [5] = arabinose 1000 nM, raw OD600 reference: median of DMSO wells 0.294, cell-free background 0.041
# [6] = arabinose 10000 nM, raw OD600 reference: median of DMSO wells 0.264, cell-free background 0.041
# [7] = arabinose 100000 nM, raw OD600 reference: median of DMSO wells 0.201, cell-free background 0.041
# [8] = arabinose 1000000 nM, raw OD600 reference: median of DMSO wells 0.193, cell-free background 0.041
# [9] = arabinose 10000000 nM, raw OD600 reference: median of DMSO wells 0.146, cell-free background 0.041
# [10] = arabinose induction (level): High, raw OD600 reference: median of DMSO wells 0.331, cell-free background 0.041
# [11] = arabinose induction (level): Low, raw OD600 reference: median of DMSO wells 0.417, cell-free background 0.041
# [12] = arabinose induction (level): High, raw OD600 reference: median of DMSO wells […], cell-free background 0.041
# [13] = arabinose induction (level): Low, raw OD600 reference: median of DMSO wells 0.227, cell-free background 0.041
# [14] = arabinose 100 nM, raw OD600 reference: median of DMSO wells 0.413, cell-free background 0.052
# [15] = arabinose 10000000 nM, raw OD600 reference: median of DMSO wells […], cell-free background 0.052
Compound,growth [1],growth (E. coli TESEC Mtb Alr [2]; [5]),growth (E. coli TESEC Mtb Alr [2]; [6]),growth (E. coli TESEC Mtb Alr [2]; [7]),growth (E. coli TESEC Mtb Alr [2]; [8]),growth (E. coli TESEC Mtb Alr [2]; [9]),growth (E. coli TESEC Mtb Asd; [10]),growth (E. coli TESEC Mtb Asd; [11]),growth (E. coli TESEC Mtb DapB; [12]),growth (E. coli TESEC Mtb DapB; [13]),growth [3],growth (E. coli TESEC Mtb Alr [4]; [14]),growth (E. coli TESEC Mtb Alr [4]; [15])
COc1ccc2c(c1)c(CC(=O)OCC(=O)O)c(C)n2C(=O)c1ccc(Cl)cc1 [Acemetacin],0.154 ± 0.0063,0.198 ± 0.012,0.195 ± 0.0045,0.139 ± 0.0049,0.109 ± 0.0015,0.131 ± 0.0045,0.21 ± 0.078,0.211 ± 0.012,0.152 ± 0.0045,0.185 ± 0.024,0.363 ± 0.021,0.362 ± 0.084,0.183 ± 0.012
CCCN(CCC)S(=O)(=O)c1ccc(C(=O)O)cc1 [Probenecid],0.226 ± 0.0059,0.254 ± 0.0078,0.261 ± 0.011,0.221 ± 0.047,0.153 ± 0.0022,0.159 ± 0.0038,0.346 ± 0.12,0.371 ± 0.07,0.232 ± 0.0066,0.223 ± 0.02,0.49 ± 0.048,0.4 ± 0.016,0.267 ± 0.0045
NC(=O)C(c1ccccc1)(c1ccccc1)[C@@H]1CCN(CCc2ccc3c(c2)CCO3)C1 [Darifenacin hydrobromide],0.163 ± 0.011,0.216 ± 0.0036,0.292 ± 0.0043,0.16 ± 0.02,0.0999 ± 0.0027,0.146 ± 0.011,0.156 ± 0.033,0.276 ± 0.01,0.186 ± 0.0081,0.205 ± 0.015,0.403 ± 0.013,0.411 ± 0.0056,0.272 ± 0.016
CN1CCN(CCCN2c3ccccc3Sc3ccc(C(F)(F)F)cc32)CC1 [Trifluoperazine dihydrochloride],0.0402,0.03983 ± 0.00032,0.03903 ± 0.00012,0.04003 ± 5.8e-05,0.03933 ± 5.8e-05,0.0403 ± 0.0001,0.0513 ± 0.00026,0.054 ± 0.0007,0.04873 ± 0.00025,0.171 ± 0.11,0.04767 ± 0.00035,0.26 ± 0.19,0.0509 ± 0.00026
CSc1nc2cc(Cl)c(Oc3cccc(Cl)c3Cl)cc2[nH]1 [Triclabendazole],0.0427 ± 0.0024,0.0531 ± 0.0014,0.0802 ± 0.002,0.0447 ± 0.0021,0.0733 ± 0.012,0.04873 ± 5.8e-05,0.0558 ± 0.0083,0.0583 ± 0.0045,0.0562 ± 0.0033,0.0542 ± 0.0043,0.0897 ± 0.0096,0.0864 ± 0.011,0.137 ± 0.014
CC(C)NC[C@@H](O)COc1ccc(CC(N)=O)cc1 [(R)-(+)-Atenolol],0.255 ± 0.004,0.322 ± 0.019,0.262 ± 0.012,0.221 ± 0.013,0.1771 ± 0.00066,0.161 ± 0.0073,0.485 ± 0.012,0.442 ± 0.033,0.243 ± 0.059,0.25 ± 0.017,0.546 ± 0.038,0.405 ± 0.019,0.342 ± 0.012
Cn1c(=O)c2c(ncn2CC(=O)O)n(C)c1=O [Acefylline],0.248 ± 0.0081,0.307 ± 0.01,0.253 ± 0.0048,0.21 ± 0.0073,0.191 ± 0.0048,0.138 ± 0.0046,0.297 ± 0.04,0.433 ± 0.014,0.196 ± 0.0038,0.207 ± 0.021,0.457 ± 0.013,0.408 ± 0.007,0.347 ± 0.01
Cc1cccc(C)c1NC(=O)C1CCCCN1C (stereo not drawn) [Mepivacaine hydrochloride],0.233 ± 0.012,0.2802 ± 0.0024,0.273 ± 0.0048,0.199 ± 0.026,0.225 ± 0.013,0.136 ± 0.0053,0.366 ± 0.042,0.367 ± 0.045,0.203 ± 0.013,0.216 ± 0.024,0.46 ± 0.038,0.41 ± 0.011,0.365 ± 0.0059
CCC(=O)OCC(=O)[C@@]1(OC(=O)CC)[C@@H](C)C[C@H]2[C@@H]3CCC4=CC(=O)C=C[C@]4(C)[C@@]3(Cl)[C@@H](O)C[C@@]21C [Beclomethasone dipropionate],0.216 ± 0.0072,0.31 ± 0.028,0.28 ± 0.018,0.179 ± 0.013,0.12 ± 0.013,0.167 ± 0.0041,0.246 ± 0.032,0.3 ± 0.031,0.22 ± 0.0053,0.248 ± 0.035,0.499 ± 0.027,0.442 ± 0.0072,0.247 ± 0.018
CCN(CC)C(=O)C1(c2ccccc2)CC1CN (stereo not drawn) [Milnacipran hydrochloride],0.233 ± 0.011,0.298 ± 0.0046,0.271 ± 0.0097,0.202 ± 0.006,0.182 ± 0.02,0.151 ± 0.0028,0.239 ± 0.024,0.385 ± 0.033,0.203 ± 0.016,0.259 ± 0.026,0.547 ± 0.052,0.424 ± 0.014,0.322 ± 0.0073
OCCN1CCN(CCCN2c3ccccc3Sc3ccc(Cl)cc32)CC1 [Perphenazine],0.0416 ± 0.00046,0.0411 ± 0.00082,0.0422 ± 0.00061,0.0431 ± 0.0021,0.04167 ± 0.00035,0.0462 ± 0.00053,0.0588 ± 0.0034,0.0626 ± 0.0018,0.0511 ± 0.001,0.0954 ± 0.078,0.0523 ± 0.0019,0.285 ± 0.2,0.0538 ± 0.00074
CCOc1nc2cccc(C(=O)O)c2n1Cc1ccc(-c2ccccc2-c2nnn[nH]2)cc1 [Candesartan],0.238 ± 0.0077,0.297 ± 0.0053,0.285 ± 0.0054,0.212 ± 0.023,0.222 ± 0.015,0.141 ± 0.0058,0.292 ± 0.03,0.265 ± 0.029,0.197 ± 0.0041,0.205 ± 0.024,0.642 ± 0.092,0.415 ± 0.0062,0.355 ± 0.0055
COc1cccc(N(C)C(=S)Oc2ccc3c(c2)CCCC3)n1 [Liranaftate],0.213 ± 0.0062,0.259 ± 0.0073,0.2888 ± 0.0012,0.167 ± 0.0063,0.1202 ± 0.0011,0.149 ± 0.0092,0.297 ± 0.025,0.426 ± 0.045,0.196 ± 0.013,0.224 ± 0.0065,0.385 ± 0.0054,0.407 ± 0.038,0.127 ± 0.0031
CC(C)NC[C@H](O)COc1cccc2ccccc12 [(S)-propranolol hydrochloride],0.202 ± 0.0096,0.263 ± 0.011,0.295 ± 0.0058,0.18 ± 0.016,0.191 ± 0.014,0.149 ± 0.0089,0.279 ± 0.071,0.308 ± 0.043,0.173 ± 0.025,0.231 ± 0.051,0.497 ± 0.031,0.424 ± 0.0079,0.332 ± 0.016
O=c1[nH]c(=O)n([C@H]2C[C@H](O)[C@@H](CO)O2)cc1C(F)(F)F [Trifluridine],0.194 ± 0.02,0.213 ± 0.049,0.0994 ± 0.0099,0.121 ± 0.0045,0.082 ± 0.0069,0.135 ± 0.0027,0.13 ± 0.0033,0.203 ± 0.0098,0.164 ± 0.006,0.174 ± 0.0024,0.476 ± 0.016,0.077 ± 0.0037,0.129 ± 0.023
CN(Cc1ccc(C(C)(C)C)cc1)Cc1cccc2ccccc12 [Butenafine Hydrochloride],0.182 ± 0.0021,0.177 ± 0.0088,0.2 ± 0.0095,0.147 ± 0.0047,0.0789 ± 0.0012,0.116 ± 0.0035,0.204 ± 0.012,0.182 ± 0.019,0.15 ± 0.019,0.169 ± 0.02,0.399 ± 0.012,0.312 ± 0.013,0.11 ± 0.0097

# Source: the supplement of paper PMC9262897, “Low-cost anti-mycobacterial drug discovery using engineered E. coli” (Nature Communications, 2022)
